# Measurements: ChEMBL document CHEMBL3988442, “University of Dundee, Small-Polar-MMV Screening Library” (2021)
# In all, about 48,000 compounds went through this assay and about 13,000 (27%) showed an effect of 50% or more. The list shows a part of the results.
# Test system: Wolbachia pipientis
# Experiment: Anti-Wolbachia Cell-Based Screen
# Type: functional
# Design: scale not given: in the data most compounds retested in dose-response had high values
# Conditions: 5 µM
row,SMILES,Percent Effect [%]
1,CCOC(=O)c1coc(N2CCN(C(=O)c3cccc(OC)c3)CC2)n1,-22.87
2,O=C(Cc1ccc2c(c1)OCO2)N1CCN(c2ccccc2Cl)C(=O)C1,2.346
3,Cc1cc(C)cc(C(C)NCc2nnc(C)s2)c1 (configuration not stated),-26.09
4,Cc1ccccc1C(=O)N1Cc2c(Cn3ccnc3)nn(C)c2C1.O=C(O)C(F)(F)F,-9.207
5,Cn1cncc1-c1nnc([C@H]2CCN(Cc3cccnc3)C2)o1,-10.77
6,Cc1cc(-c2nccs2)nc(C2CCN(Cc3ccc(F)cc3)CC2)n1.Cl,104.7
7,CCc1n[nH]c(C2CN(Cc3nccn3CC)CCO2)n1 (configuration not stated),-1.514
8,O=C(CCn1cncn1)NCC(c1ccco1)N1CCCCC1 (configuration not stated),106.2
9,CC(CNC(=O)OC(C)(C)C)N(C)C(=O)COc1ccccc1C#N (configuration not stated),101.4
10,CN(Cc1ccccc1)CC1(O)CCCN(CCC2CCCCC2)C1=O (configuration not stated),-12.81
11,O=C(Cc1ccccc1Cl)NCC1CCN(Cc2ccsc2)CC1,104.9
12,Cc1ccc(C(NC(=O)CC2CCN(C(C)C)CC2)C(=O)O)cc1 (configuration not stated),-11.69
13,CCOCc1ccc(CNc2nc(OC)ncc2Cl)cc1,-6.174
14,Cl.NC(=O)c1ccc(CNC2CC2)cc1,11.53
15,COCC1CN(Cc2cccc(C#N)c2)Cc2nccn2C1 (configuration not stated),107.2
16,Nc1cc2c(nn1)CCN(C(=O)c1ccc(-c3ccco3)[nH]c1=O)C2,1.419
17,O=C(N[C@@H]1CN(Cc2ccc(F)c(F)c2)C[C@H]1O)c1cscn1,124.1
18,CC1CS(=O)(=O)CCN1Cc1ccccc1OCC(F)(F)F (configuration not stated),-0.5987
19,O=C(CN1CCCc2cc(F)cc(F)c21)Nc1ccc(Br)cn1,-2.039
20,Cc1c(C(=O)N2CCCC(O)(CN(C)C)CC2)c2cc(O)ccc2n1C (configuration not stated),-7.516
21,CC(=O)NCc1nc(CCOc2ccc(Cl)cc2)no1,-0.6631

row,SMILES,Percent Effect [%]
1,COCCN1CCN(Cc2c(C3CCNCC3)[nH]c3ncccc23)CC1.Cl,66.52
2,O=C(NC1CC1)N1CCc2ccc(=O)n(CC3CC3)c2CC1,7.486
3,CN(CC1CCN(CCO)CC1)CC(O)c1ccc(F)c(F)c1 (configuration not stated),6.752
4,Cc1cccc(C(=O)NCc2ccccc2)n1,112.9
5,COCc1cnc2n1CCN(C(=O)c1cc3ccccc3o1)C2C (configuration not stated),-14.51
6,Cc1ccc(C(O)CNC(=O)CCCc2ccccn2)o1 (configuration not stated),-12.57
7,O=C(O)C(F)(F)F.O=C(O)C(F)(F)F.c1ccc(N2CC[C@H](OCC3CC3)[C@@H]2Cc2cccnc2)nc1,102.1
8,CC(C)NS(=O)(=O)c1cc(C(=O)O)cc(-c2ccccc2CO)c1,11.88
9,COc1ccc(OCCN(C)C(=O)c2ccc(OC)cc2O)cc1,93.52
10,CN(C)CCn1c2c(ccc1=O)CCN(C(=O)c1cccs1)CC2.O=C(O)C(F)(F)F,111.2
11,COc1ccc(C(=O)Nc2c(C)nn(C(C)C)c2C)cc1,14.16
12,COC(=O)c1ccc(Cl)c(NS(=O)(=O)c2cnn(C)c2)c1,-1.605
13,Fc1ccc(CN2CCCC(Cn3cncn3)C2)c2ncccc12 (configuration not stated),0.09463
14,COC(=O)CCC(=O)N1CCC2(CN(Cc3cccc(Cl)c3)C2)C1,11.86
15,COc1ccnc(N2CCCN(c3nc(C4CC4)ns3)CC2)n1,2.276
16,CCN1C(=O)C2(CCOCC2)c2cc(NC(=O)c3cc(C)n[nH]3)ccc21,-4.188
17,O=C(O)C(F)(F)F.O=C1CO[C@@H]2CN(C3CCOCC3)C[C@H]2N1Cc1cccc(F)c1,2.353
18,Cc1nn(C)c(C)c1OCC(=O)N1CCCc2c(F)ccc(F)c21,-4.523
19,Cc1ccc2c(ccn2CCC(=O)O)c1,-5.722
20,CN(CCS(=O)(=O)c1cc(Cl)ccc1Cl)CC(N)=O,6.108
21,O=C(c1ncoc1C1CCCO1)N1CCC2(CCCCC2)CC1 (configuration not stated),-6.426

row,SMILES,Percent Effect [%]
1,CCOc1ncccc1C(=O)N1CCCC(c2nncn2C)C1 (configuration not stated),139.9
2,CC1CCc2n[nH]c(C(=O)NCCc3ccco3)c2C1 (configuration not stated),14.64
3,Fc1cccc(CNCC2OCCc3cn(CC4CCOCC4)nc32)c1.O=C(O)C(F)(F)F (configuration not stated),-13.58
4,CC(C)NC(=O)N1CCCC(c2nnc(CN3CCOCC3)n2C)C1 (configuration not stated),7.81
5,CC1CN(C)c2ccccc2CN1C(=O)c1ccc[nH]1 (configuration not stated),-9.61
6,Cc1ccc(C2(CN3CCN(c4ncccn4)CC3)CCNCC2)nc1,-14.8
7,CCOc1ccccc1OCCN(C)Cc1nccn1C,8.395
8,COCCN1CCN(Cc2c(C)noc2C)Cc2ccc(C)nc21.O=C(O)C(F)(F)F.O=C(O)C(F)(F)F,-3.796
9,O=C1NCCN1CCNCC1(O)CCCN(CCC2CCCCC2)C1=O (configuration not stated),-3.271
10,Cc1nccn1CCC1CCCCN1Cc1ccc2c(c1)OCCO2 (configuration not stated),18.54
11,CC(CCc1ccccc1F)C(=O)NS(=O)(=O)CC1CC1 (configuration not stated),-8.345
12,CSc1ccc(C(C)NC(=O)c2cc(C)on2)cc1 (configuration not stated),-17.95
13,CCN1CCC2(CC1)CN(C(C)=O)c1ccc(C)cc12,-4.945
14,O=C(N1CCOCC1)N1CCc2ncnc(NC3CCC3)c2CC1.O=C(O)C(F)(F)F,91.29
15,Cn1ccnc1CN(CCO)C(=O)C1CCN(C(=O)C2CC2)CC1,-5.097
16,Cc1ccc(-c2nc(CNC3CCc4ncnn4C3)co2)c(C)c1 (configuration not stated),-0.6319
17,CC1(C)CNC(=O)c2nc(CCN3CCC(O)CC3)[nH]c2C1,-46.57
18,O=C(NC[C@H]1Cn2c(-c3ccccc3)cnc2CO1)C1CC1,-24.2
19,Cc1cnc(-c2nc(O)c3c(n2)CN(C(=O)C2CC2)CC3)cn1,165.3
20,O=C(c1ccco1)N1CCC2(CC1)C(=O)Nc1ccccc12,-7.592
